# 14-3-3 Bad inh: disrupts binding of bovine 14-3-3 zeta to phospho-Bad peptide; inhibition, % at 21.7 µM; AID 781; actives 0.71% (n = 220,000); TR-FRET 14-3-3zeta/Dy647-pBad peptide displacement, 1 h;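 active = inhibition above about 70%, limit read from the data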
# Mcl1-Noxa inh: Mcl-1/Noxa interaction inhibition | Q07820 | TR-FRET Mcl-1/Noxa peptide binding, 2 h | inhibition, % at 21.7 µM | actives 1.5% (n = 220,000);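 active = compounds that cut the protein-peptide binding signal by more than 50% relative to plate controls in a single-dose test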;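 note: His-tagged Mcl-1 with rhodamine Noxa BH3 peptide and terbium anti-His antibody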
# Mcl1 Bid PPI: Mcl-1/Bid interaction inhibition | Q07820 | TR-FRET Mcl-1/Bid-Dy647 peptide binding, 1536-well | inhibition, % at 21.7 µM | actives 0.97% (n = 220,000) | AID 1021;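 active = compounds that cut the binding signal by more than half at the single screening dose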;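 note: His-tagged Mcl-1 with europium anti-His antibody binding Bid BH3 peptide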
# Pf gamet viab: P. falciparum stage V gametocyte viability inhibition | P. falciparum stage V gametocytes, ATP luminescence, 24 h | inhibition, % at 10.9 µM | actives 0.065% (n = 150,000);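 active = inhibition above the mean plus 3 SD of compounds within the control limits, set per campaign, cut at about 38% in these data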
# Bim-Mcl-1: human Bim-Mcl-1 interaction inhibition; Bead-based flow cytometry, Bim peptide-Mcl-1 binding; inhibition, % at 10 µM; actives 0.1% (n = 190,000); AID 1009; in the data active = inhibition above about 40%
# eIF4E-4G inh: inhibitors of eIF4E and eIF4G interaction in translation initiation; P63073+Q04637; TR-FRET eIF4E-eIF4GI(517-606) binding, 2 h; inhibition, % at 21.7 µM; actives 0.37% (n = 220,000);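 active = inhibition above about 30%, limit read from the data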
# Numbers stand for hits; - = inactive; . = no result given; ! = not active in a repeat; [ ] = another dose, or the depositor's remark. Hits are enriched below; roughly 2.7% of the tested compounds scored in any of these assays.
SMILES,14-3-3 Bad inh,Mcl1-Noxa inh,Mcl1 Bid PPI,Pf gamet viab,Bim-Mcl-1,eIF4E-4G inh
CCCC(=O)n1nc(-c2cccnc2)nc1NCc1ccccc1,-,-,-,-,-,-
O=c1cc(CO)oc(C(Nc2ccccn2)c2ccccc2Cl)c1O (configuration not stated),-,-,-,-,-,-
CCOc1c(Nc2ccccc2O)c(=O)c1=O,-,-,-,-,.,-
CC(C)NCC(=O)Nc1c2c(nc3ccccc13)CCC2,-,-,-,-,.,31.0
O=C(c1cccc(S(=O)(=O)Nc2cccc(C(F)(F)F)c2)c1)N1CCOCC1,-,-,-,-,.,-
COc1ccc(-c2csc3nc(-c4ccccc4OC)oc(=O)c23)cc1,-,-,-,-,-,-
COc1ccc(CNc2ncnc3c2[nH]c2cc(OC)c(OC)cc23)cc1,-,52,-,-,.,-
Cc1ccc(S(=O)(=O)Nc2ccc(O)c(Sc3ncn[nH]3)c2)cc1,-,-,-,.,-,-
COc1ccc(/C=N/NC(=O)c2ccccc2O)cc1Cn1cc([N+](=O)[O-])cn1,-,-,-,-,.,-
COc1ccccc1CNC(=O)c1cccc2c1C(=O)N(Cc1cccnc1)C2,-,-,-,-,-,-
COCCCNC(=O)/C=C/c1ccc(Cl)cc1Cl,-,-,-,.,-,-
CC1=CCC(C(=O)O)C(C(=O)Nc2ccc(-c3nc4ccc(C)cc4s3)cc2)C1 (configuration not stated),-,-,-,-,.,80
Cc1ccc(OCC(=O)NC(=S)Nc2cccc(NC(=O)c3ccc(Cl)cc3Cl)c2)cc1,-,-,63.4,.,-,-
Cc1cccc(C)c1OCCNC(=O)CCC(=O)c1ccccc1,-,-,-,-,-,-
C=CCNS(=O)(=O)c1nc(C)c(Cl)c(C)c1C#N,-,-,-,-,-,-
O=S(=O)(c1ccccc1)N1CCN(c2ccnc3cc(Cl)ccc23)CC1,71,-,-,-,-,-
O=C1CSC(=Nc2ccccc2)N1,-,-,-,-,-,-
O=C(O)c1ccc(N/N=C/c2ccc(-c3ccc(Cl)cc3Cl)o2)cc1,-,108.2,-,-,.,-
COc1cccc2c1nc(C)c1cc(C)oc12,-,-,99,.,-,-
O=C(O)CC1(CC(=O)Nc2cc(C(F)(F)F)cc(C(F)(F)F)c2)CCCCC1,-,-,-,-,.,-
CCCCN(Cc1cc2ccccc2[nH]c1=O)S(C)(=O)=O,-,-,98.0,-,-,-
Cc1ccc(S(=O)(=O)Nc2ccccc2C(=O)NCc2cccnc2)cc1,-,66,-,-,-,-
COc1cccc(/C=C/C(=O)c2ccc(NC3=NCCCS3)cc2)c1,-,56.6,-,-,-,-
CCN(CCO)c1nc(SC)nc2c1sc1nc(-c3ccco3)c3c(c12)CCC3,-,99,52,.,-,-
CC12CCC(c3n[nH]c(=S)nc31)C2(C)C (configuration not stated),-,-,-,-,-,-
SMILES,14-3-3 Bad inh,Mcl1-Noxa inh,Mcl1 Bid PPI,Pf gamet viab,Bim-Mcl-1,eIF4E-4G inh
COc1cc(OC)cc(-c2cc3nc(C)c(CCC(=O)O)c(C)n3n2)c1,-,-,62,.,-,-
COc1ccc(-c2csc(Nc3ccccc3)n2)cc1,-,83,-,-,-,-
O=C(CSc1ccc(-c2ccco2)nn1)c1ccccc1,-,59,-,-,-,-
O=S(=O)(Nc1ccc(Cl)cc1)c1ccc2c(c1)CCO2,98,-,-,-,.,-
S=c1[nH]nc(-c2cc(-c3ccccc3)n[nH]2)n1/N=C/c1c(Cl)cccc1Cl,-,-,-,-,.,-
O=S(=O)(Cc1cc(Cl)nc(-c2ccncc2)n1)c1ccccc1,-,81,-,-,-,-
COc1cc(SC)ccc1C(=O)N1CCN(c2ccc(O)cc2)CC1,-,-,-,-,-,-
Nc1nn2c(C(F)(F)F)cc(=O)[nH]c2c1N=Nc1cccc(F)c1,-,-,-,.,-,-
COc1ccc2oc(=O)c(-c3nnc(NCc4ccco4)s3)cc2c1,-,-,64.7,-,-,-
CS(=O)(=O)c1ccc(Cl)c(NC(=O)c2ccc3ccccc3c2)c1,-,-,-,-,-,-
CC(Oc1ccc(Cl)cc1)c1ccn[nH]1 (configuration not stated),-,-,-,.,-,-
CC(Oc1ccccc1Cl)C(=O)/C=C/N(C)C (configuration not stated),-,-,-,.,-,-
O=C(O)CCCNc1ccc(S(=O)(=O)Nc2ccccc2C(=O)O)cc1C(=O)O,-,60,-,.,-,-
Nc1nnc(CC(=O)N/N=C/c2cc([N+](=O)[O-])cc(Br)c2O)s1,-,55.9,-,-,-,-
Cc1ccccc1NS(=O)(=O)c1ccc(C)c(C(N)=O)c1,-,-,-,-,-,-
c1coc(-c2nn3c(-c4ccco4)nnc3s2)c1,-,-,-,-,-,-
COc1ccc(-c2[nH]ncc2-c2csc(C)n2)c(O)c1,-,-,-,39,-,-
CCOC(=O)CSc1nn(C)c(=S)s1,-,-,56.9,.,-,-
COc1cccc(OCc2cc(/C=N/Nc3ccc(C(=O)O)cc3)ccc2OC)c1,-,67.1,-,-,.,-
COc1ccccc1N(C)S(=O)(=O)c1ccc(C(=O)OCC(N)=O)cc1,-,-,-,-,44.0,-
O=C(Cc1cccs1)Nc1nnc(SCC(=O)NC2CCCCC2)s1,-,-,-,.,-,-
O=C(CCCN1C(=O)c2ccccc2C1=O)Nc1ccccc1,-,-,78,-,.,-
COc1cccc(-c2csc(N3CCN(C(=S)Nc4cccc(C)c4)CC3)n2)c1,-,-,-,-,-,-
Cc1ccc(S(=O)(=O)NC(C(=O)Oc2ccc3c(C(F)(F)F)cc(=O)oc3c2)c2ccccc2)cc1 (configuration not stated),-,-,-,-,-,-
CCOc1cccc2cc(C(C)=O)oc12,-,-,-,-,-,-
CCOC(=O)C1CCN(Cc2ccc(O)c(OC)c2)CC1,84,-,-,-,-,-

# High-throughput results as filed in PubChem BioAssay.
